The values below come from ChEMBL document CHEMBL1961873, “Compounds: GSK PKIS; Assays: Nanosyn kinase panel” (2012).

Values joined by “and” are separate entries in the source; they are usually repeats but may differ in a detail not shown here. Equal values may be shown once.

The target in assay [1] is Serine/threonine-protein kinase pim-2 (Homo sapiens) (UniProt Q9P1W9). The settings on record: at 1 µM.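 Note: each value is a mean of the inhibition measurements against the kinase.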
The target in assay [2] is Serine/threonine-protein kinase pim-3 (Homo sapiens) (UniProt Q86V86). To be noted: at 0.1 µM.
For assay [3] the target is unchanged. The settings on record: at 1 µM.
The target of assay [4] is T1, MAP kinase-activated protein kinase 5 (Homo sapiens) (UniProt Q8IW41).
T1 sequence (whole entry): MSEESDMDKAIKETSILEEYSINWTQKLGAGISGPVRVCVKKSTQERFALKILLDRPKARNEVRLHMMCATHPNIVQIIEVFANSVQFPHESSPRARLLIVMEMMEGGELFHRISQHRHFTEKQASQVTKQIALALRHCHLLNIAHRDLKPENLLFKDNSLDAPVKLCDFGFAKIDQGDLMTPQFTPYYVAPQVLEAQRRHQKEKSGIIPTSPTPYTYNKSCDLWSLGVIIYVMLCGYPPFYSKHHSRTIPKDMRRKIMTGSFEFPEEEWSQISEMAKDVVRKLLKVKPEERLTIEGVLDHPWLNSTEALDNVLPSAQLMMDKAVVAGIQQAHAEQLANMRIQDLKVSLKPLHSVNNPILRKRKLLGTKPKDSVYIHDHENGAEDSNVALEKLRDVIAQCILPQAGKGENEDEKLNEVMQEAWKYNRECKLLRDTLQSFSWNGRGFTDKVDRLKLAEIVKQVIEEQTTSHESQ
The settings on record: at 0.1 µM.

The target of assay [5] is T1, MAP kinase-activated protein kinase 5 (Homo sapiens). The settings on record: at 1 µM.
In assay [6] the target is Serine/threonine-protein kinase SIK1 (Homo sapiens) (UniProt P57059). The settings on record: at 0.1 µM.
Sequence of Serine/threonine-protein kinase SIK1 (Homo sapiens) (P57059 whole entry): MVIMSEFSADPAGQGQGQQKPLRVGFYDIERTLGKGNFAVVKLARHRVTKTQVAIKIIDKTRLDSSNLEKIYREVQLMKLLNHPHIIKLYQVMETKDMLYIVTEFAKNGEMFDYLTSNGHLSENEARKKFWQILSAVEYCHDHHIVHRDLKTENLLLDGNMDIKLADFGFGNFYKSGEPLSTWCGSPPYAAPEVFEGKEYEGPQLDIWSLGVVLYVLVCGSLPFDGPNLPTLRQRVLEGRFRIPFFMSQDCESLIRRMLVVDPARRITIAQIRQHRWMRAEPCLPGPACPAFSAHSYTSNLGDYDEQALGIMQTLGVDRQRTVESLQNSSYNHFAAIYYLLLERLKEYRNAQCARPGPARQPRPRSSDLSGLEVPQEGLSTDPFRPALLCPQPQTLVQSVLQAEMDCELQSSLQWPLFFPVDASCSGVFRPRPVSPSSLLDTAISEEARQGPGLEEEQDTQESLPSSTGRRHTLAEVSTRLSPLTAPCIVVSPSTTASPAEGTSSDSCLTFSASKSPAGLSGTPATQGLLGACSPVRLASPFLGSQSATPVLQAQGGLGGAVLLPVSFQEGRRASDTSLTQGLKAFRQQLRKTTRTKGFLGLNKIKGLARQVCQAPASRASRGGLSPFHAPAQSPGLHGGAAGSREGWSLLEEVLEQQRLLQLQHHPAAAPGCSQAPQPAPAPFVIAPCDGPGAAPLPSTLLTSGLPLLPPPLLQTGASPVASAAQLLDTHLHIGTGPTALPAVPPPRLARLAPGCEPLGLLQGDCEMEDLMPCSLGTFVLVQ
The target is the same in assay [7]. To be noted: at 1 µM.
Assay [8] has as its target Serine/threonine-protein kinase SIK2 (Homo sapiens) (UniProt Q9H0K1). The settings on record: at 0.1 µM.
For assay [9] the target is unchanged. To be noted: at 1 µM.
In assay [10] the target is T2, Serine/threonine-protein kinase TBK1 (Homo sapiens) (UniProt Q9UHD2).
T2 sequence (whole entry): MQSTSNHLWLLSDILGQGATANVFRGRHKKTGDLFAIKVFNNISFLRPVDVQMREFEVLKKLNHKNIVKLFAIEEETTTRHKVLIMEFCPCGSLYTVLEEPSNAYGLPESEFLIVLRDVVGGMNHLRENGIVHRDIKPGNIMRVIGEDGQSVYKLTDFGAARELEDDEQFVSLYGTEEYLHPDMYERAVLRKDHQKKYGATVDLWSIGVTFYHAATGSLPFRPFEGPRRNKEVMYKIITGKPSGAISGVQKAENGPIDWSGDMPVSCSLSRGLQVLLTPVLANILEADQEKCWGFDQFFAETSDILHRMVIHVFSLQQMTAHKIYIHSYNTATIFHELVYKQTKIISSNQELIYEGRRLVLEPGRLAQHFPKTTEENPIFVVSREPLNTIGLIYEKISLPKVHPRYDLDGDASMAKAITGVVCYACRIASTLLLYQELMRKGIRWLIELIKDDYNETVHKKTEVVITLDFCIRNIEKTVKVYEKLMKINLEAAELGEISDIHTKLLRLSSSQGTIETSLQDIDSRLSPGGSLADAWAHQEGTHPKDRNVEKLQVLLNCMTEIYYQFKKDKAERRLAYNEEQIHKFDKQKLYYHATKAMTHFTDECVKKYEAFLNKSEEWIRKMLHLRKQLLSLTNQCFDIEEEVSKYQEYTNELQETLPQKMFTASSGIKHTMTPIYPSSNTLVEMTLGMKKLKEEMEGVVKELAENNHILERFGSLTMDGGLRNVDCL
To be noted: at 0.1 µM.

Assay [11] concerns the target T2, Serine/threonine-protein kinase TBK1 (Homo sapiens). The settings on record: at 1 µM.
Assay [12] addresses T3, Testis-specific serine/threonine-protein kinase 1 (Homo sapiens) (UniProt Q9BXA7).
T3 sequence (whole entry): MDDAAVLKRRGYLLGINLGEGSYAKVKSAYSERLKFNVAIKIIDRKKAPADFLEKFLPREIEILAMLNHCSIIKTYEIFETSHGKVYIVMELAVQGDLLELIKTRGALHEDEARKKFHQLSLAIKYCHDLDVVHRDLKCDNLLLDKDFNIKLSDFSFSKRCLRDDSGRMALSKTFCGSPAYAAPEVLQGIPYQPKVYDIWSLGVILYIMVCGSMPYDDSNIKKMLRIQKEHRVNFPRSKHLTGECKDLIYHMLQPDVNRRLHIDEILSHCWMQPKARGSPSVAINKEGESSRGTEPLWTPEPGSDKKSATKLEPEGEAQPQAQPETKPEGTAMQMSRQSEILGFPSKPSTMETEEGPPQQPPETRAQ
The settings on record: at 0.1 µM.

For assay [13], the target named is T3, Testis-specific serine/threonine-protein kinase 1 (Homo sapiens). The settings on record: at 1 µM.
The target of assay [14] is T4, Testis-specific serine/threonine-protein kinase 2 (Homo sapiens) (UniProt Q96PF2).
T4 sequence (whole entry): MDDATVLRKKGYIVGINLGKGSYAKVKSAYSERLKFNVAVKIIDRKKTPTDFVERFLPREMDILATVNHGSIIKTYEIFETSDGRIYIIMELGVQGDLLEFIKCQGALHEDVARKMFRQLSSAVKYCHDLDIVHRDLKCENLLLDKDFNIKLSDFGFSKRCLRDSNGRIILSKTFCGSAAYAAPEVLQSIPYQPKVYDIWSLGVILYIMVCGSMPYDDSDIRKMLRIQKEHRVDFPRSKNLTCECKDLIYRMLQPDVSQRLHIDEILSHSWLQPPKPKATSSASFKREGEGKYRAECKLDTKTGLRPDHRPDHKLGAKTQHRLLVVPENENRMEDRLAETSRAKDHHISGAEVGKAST
To be noted: at 0.1 µM.

The target in assay [15] is T4, Testis-specific serine/threonine-protein kinase 2 (Homo sapiens). To be noted: at 1 µM.
Assay [16] deals with Casein kinase I isoform alpha (Homo sapiens) (UniProt P48729). The settings on record: at 0.1 µM.
Sequence of Casein kinase I isoform alpha (Homo sapiens) (P48729 2-337 limits assumed): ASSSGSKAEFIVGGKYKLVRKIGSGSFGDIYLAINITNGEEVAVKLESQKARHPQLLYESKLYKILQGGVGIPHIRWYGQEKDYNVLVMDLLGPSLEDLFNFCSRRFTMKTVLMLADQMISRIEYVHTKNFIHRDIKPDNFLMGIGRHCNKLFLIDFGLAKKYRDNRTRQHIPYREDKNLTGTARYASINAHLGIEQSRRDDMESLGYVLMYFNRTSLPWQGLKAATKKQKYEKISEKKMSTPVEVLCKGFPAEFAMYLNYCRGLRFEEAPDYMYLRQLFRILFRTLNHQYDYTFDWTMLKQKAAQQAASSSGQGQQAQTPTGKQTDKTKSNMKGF
Assay [17] has the same target. The settings on record: at 1 µM.
Assay [18] has as its target Casein kinase I isoform gamma-1 (Homo sapiens) (UniProt Q9HCP0). To be noted: at 0.1 µM.
The target is the same in assay [19]. The settings on record: at 1 µM.
The target of assay [20] is Casein kinase I isoform gamma-2 (Homo sapiens) (UniProt P78368). To be noted: at 0.1 µM.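 Note: values are mean inhibition figures reported as part of the GSK PKIS dataset.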
Sequence of Casein kinase I isoform gamma-2 (Homo sapiens) (P78368 whole entry, looked up, canonical isoform): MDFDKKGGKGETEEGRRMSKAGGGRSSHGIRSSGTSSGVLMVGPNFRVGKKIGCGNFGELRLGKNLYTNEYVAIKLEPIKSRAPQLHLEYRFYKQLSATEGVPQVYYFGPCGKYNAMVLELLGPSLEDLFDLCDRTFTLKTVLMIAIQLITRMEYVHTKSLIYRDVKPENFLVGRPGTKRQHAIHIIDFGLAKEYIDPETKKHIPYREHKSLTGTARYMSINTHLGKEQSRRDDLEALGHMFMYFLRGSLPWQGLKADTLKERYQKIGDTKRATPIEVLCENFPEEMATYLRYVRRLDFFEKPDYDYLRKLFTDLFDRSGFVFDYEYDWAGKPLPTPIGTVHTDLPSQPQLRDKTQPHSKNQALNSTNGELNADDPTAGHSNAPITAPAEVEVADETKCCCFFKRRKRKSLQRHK

Sequence of Serine/threonine-protein kinase SIK2 (Homo sapiens) (Q9H0K1 whole entry, looked up): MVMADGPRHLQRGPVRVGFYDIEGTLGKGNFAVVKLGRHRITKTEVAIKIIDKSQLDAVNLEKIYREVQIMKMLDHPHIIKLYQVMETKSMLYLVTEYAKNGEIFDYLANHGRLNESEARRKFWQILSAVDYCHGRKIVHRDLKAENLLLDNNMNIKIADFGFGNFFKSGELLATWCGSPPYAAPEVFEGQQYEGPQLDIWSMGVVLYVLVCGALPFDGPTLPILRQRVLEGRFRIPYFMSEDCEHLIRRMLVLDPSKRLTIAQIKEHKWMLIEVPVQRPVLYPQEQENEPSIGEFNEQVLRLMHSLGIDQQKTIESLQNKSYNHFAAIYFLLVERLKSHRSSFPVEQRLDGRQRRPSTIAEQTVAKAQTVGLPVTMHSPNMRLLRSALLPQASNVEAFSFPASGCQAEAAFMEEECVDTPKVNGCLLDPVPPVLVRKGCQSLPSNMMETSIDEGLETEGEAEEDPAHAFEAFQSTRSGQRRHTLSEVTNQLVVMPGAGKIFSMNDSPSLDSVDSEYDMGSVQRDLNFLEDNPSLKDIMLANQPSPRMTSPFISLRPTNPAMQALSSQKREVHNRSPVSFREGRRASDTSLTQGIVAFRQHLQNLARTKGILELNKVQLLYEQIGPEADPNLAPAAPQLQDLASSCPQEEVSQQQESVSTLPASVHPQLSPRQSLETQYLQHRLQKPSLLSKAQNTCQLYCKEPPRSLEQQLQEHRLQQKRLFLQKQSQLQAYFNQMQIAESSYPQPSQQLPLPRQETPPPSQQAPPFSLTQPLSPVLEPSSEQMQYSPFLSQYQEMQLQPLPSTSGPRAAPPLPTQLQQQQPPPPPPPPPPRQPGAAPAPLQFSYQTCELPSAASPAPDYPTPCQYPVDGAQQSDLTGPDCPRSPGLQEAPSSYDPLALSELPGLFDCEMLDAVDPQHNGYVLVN
Sequence of Casein kinase I isoform gamma-1 (Homo sapiens) (Q9HCP0 whole entry, looked up, canonical isoform): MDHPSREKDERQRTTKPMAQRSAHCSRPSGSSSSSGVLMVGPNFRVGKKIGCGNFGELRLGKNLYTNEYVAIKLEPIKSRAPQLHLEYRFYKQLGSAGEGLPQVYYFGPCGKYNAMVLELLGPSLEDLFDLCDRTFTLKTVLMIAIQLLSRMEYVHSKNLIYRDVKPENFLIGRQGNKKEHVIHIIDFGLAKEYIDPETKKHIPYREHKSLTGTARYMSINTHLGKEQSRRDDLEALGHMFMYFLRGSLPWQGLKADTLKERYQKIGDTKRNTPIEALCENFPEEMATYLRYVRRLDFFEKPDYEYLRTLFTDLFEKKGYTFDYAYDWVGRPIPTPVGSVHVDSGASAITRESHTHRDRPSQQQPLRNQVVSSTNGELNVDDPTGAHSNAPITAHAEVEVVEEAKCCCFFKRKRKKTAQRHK
Sequence of Serine/threonine-protein kinase pim-2 (Homo sapiens) (Q9P1W9 whole entry, looked up): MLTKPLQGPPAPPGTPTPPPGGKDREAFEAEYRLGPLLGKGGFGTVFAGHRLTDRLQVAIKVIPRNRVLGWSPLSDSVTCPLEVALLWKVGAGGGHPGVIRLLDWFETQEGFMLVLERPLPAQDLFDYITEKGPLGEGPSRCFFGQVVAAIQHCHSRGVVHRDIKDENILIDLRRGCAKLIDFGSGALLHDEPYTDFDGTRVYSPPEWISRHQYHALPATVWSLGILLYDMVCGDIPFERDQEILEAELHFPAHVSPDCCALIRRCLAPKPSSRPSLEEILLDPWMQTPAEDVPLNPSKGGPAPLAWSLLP

On to `CN1CCN(Cc2ccc(-c3cc4ncnc(Nc5ccc(OCc6cccc(F)c6)c(Cl)c5)c4s3)o2)CC1`, for which the inhibition in assay [1] is 0.42% and 1.37%; in assay [2], -0.99% and -1.6%; in [3], 0.95% and 2.39%; in assay [4], 0.79% and 1.52%; in assay [5], 0.84% and 3.86%; in [6], 4.03% and 8.14%. Moreover, the inhibition in assay [7] is 12.8% and 15.9%; in assay [8], 2.15% and 4.89%; in assay [9] it was 1.94% and 9.4%; in [10], 1.51% and 5%; in [11], 2.76% and 4.14%; in assay [12] it was 2.79% and 6.19%. Further, the inhibition was 3.62% and 7.65% in assay [13]; 0.34% and 4.58% in [14]; 0.35% and 5.87% in assay [15]; 3.03% and 3.11% in assay [16]; 4.88% and 3.62% in [17]; 2.79% and 5.01% in assay [18]. The inhibition is 4.51% and 5.57% in assay [19]; 2.31% and 3.69% in assay [20].

With `COc1ccc(-c2nn3ncccc3c2-c2ccnc(Nc3ccc(F)c(F)c3)n2)cc1`, the inhibition in assay [1] was 4.2%; in [2], 4.52%; in assay [3], 6.05%; in assay [4], 1.6%; in assay [5], 4.42%; in assay [6], 1.5%. For the same compound, the inhibition in [7] was 8.64%; in assay [8] it was 8.32%; in assay [9], 7.08%; in assay [10] it was -2.71%; in [11] it was 5.55%; in [12], 4.21%. In addition, the inhibition in assay [13] was determined as 5.79%; in assay [14] it was 2.03%; in assay [15] it was 5.03%; in assay [16], 4.64%; in assay [17], 6.66%; in assay [18], 4.01%. In addition, the inhibition stood at 4.36% in assay [19] and 3.31% in assay [20].

Consider `CS(=O)(=O)CCNCc1ccoc1-c1ccc2ncnc(Nc3ccc(OCc4ccccc4)cc3)c2c1`, for which the inhibition is -0.21% in assay [1]; 0.58% in assay [2]; -0.84% in [3]; 0.44% in assay [4]; 0.78% in [5]; 2.99% in assay [6]. Further, the inhibition was 4.48% in assay [7]; -0.71% in [8]; -0.59% in [9]; 0.39% in assay [10]; -2.25% in [11]; 0.51% in assay [12]. Further, the inhibition is 0.84% in [13]; 1.17% in assay [14]; 0.75% in [15]; 1.49% in assay [16]; -0.39% in [17]; 0.5% in assay [18]. Besides, the inhibition amounted to 1.25% in assay [19] and 0.24% in assay [20].

`CC1=C(C(=O)Nc2ccc3[nH]nc(C)c3c2)C(c2ccc(C(F)(F)F)cc2)CC(=O)N1` (stereo not given): the inhibition in assay [1] is 0.55%; in assay [2], 0.17%; in assay [3], -2.32%; in [4], 0.34%; in assay [5], -0.66%; in assay [6], 0.72%. The inhibition in assay [7] was 1.39%; in assay [8], 4.07%; in [9], 0.64%; in assay [10], -1.52%; in assay [11] it was 3.52%; in assay [12], 1.88%. In addition, the inhibition in assay [13] was 0.25%; in [14], 1.4%; in assay [15] it was -4.29%; in [16], 2.09%; in [17] it was 3.07%; in assay [18], 1.96%. In addition, the inhibition in assay [19] turned out to be 3.62%; in [20], 1.19%.

`COc1cccc(-n2ncc3c(N/N=C/c4ccc(C(=O)NCCN(C)C)cc4)ncnc32)c1`: the inhibition in assay [1] stood at 0.88%; in [2], 0.5%; in [3] it was 3.82%; in [4], 0.76%; in [5], 0.52%; in assay [6], 18.3%. The inhibition was 61.2% in assay [7]; 34.6% in assay [8]; 76% in assay [9]; 2.76% in assay [10]; 11.2% in [11]; 1.35% in [12]. Besides, the inhibition in assay [13] is 0.43%; in [14], -0.44%; in assay [15], -0.81%; in assay [16], 1.58%; in assay [17], 7.14%; in [18] it was 2.73%. Further, the inhibition amounted to 11.7% in assay [19] and 1.5% in [20].

In the case of `COc1cc(N2CCN(C(C)C)CC2)ccc1Nc1nc(Nc2cccc3ncccc23)c2cc[nH]c2n1`, the inhibition was 0.36% in assay [1]; -0.71% in [2]; 0.17% in [3]; 0.21% in assay [4]; -0.62% in assay [5]; -2.95% in assay [6]. In addition, the inhibition is 0.48% in assay [7]; -4.22% in assay [8]; 3.12% in assay [9]; -0.11% in assay [10]; 0.59% in [11]; 5.22% in assay [12]. Further, the inhibition is 31.2% in assay [13]; 0.31% in assay [14]; 11.3% in assay [15]; -0.03% in assay [16]; 2.43% in [17]; -1.03% in [18]. The inhibition in assay [19] was -0.55%; in assay [20], -1.25%.

In the case of `CCn1c(-c2nonc2N)nc2cncc(C(=O)NCCNC)c21`, the inhibition in assay [1] is 18.8%; in [2], 26.3%; in assay [3], 69.3%; in [4], 1.39%; in [5], 1.58%; in assay [6] it was 3.17%. Further, the inhibition in [7] came out at 9.07%; in [8], 2.51%; in [9] it was 6.02%; in [10] it was 4.08%; in [11] it was 9.32%; in assay [12] it was 7.08%. Besides, the inhibition is 32.1% in [13]; 2.36% in [14]; 1.74% in [15]; 4.37% in [16]; 4.77% in assay [17]; 4.39% in [18]. The inhibition was 5.89% in assay [19] and 3.81% in assay [20].
